The text below walks through data of PubChem BioAssay AID743269 (The Scripps Research Institute Molecular Screening Center, 2014).

Each structure is given as a SMILES string. Values joined by “and” are separate entries in the source; they are usually repeats but may differ in a detail not shown here. Equal entries are not always repeated. About 2,400 (0.65%) of roughly 370,000 compounds were called active. The sample holds actives, similar compounds and a random draw of the others, so the mix is not that of the screen.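 How the source made its calls: active means inhibition above the screen-wide mean plus 3 SD (cut at about 13% in these data); inactive means the rest.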 The source holds several records for some structures; these can differ, active in one and inactive in another.

The test system of the experiment is HIV-1 integrase (with human LEDGF/p75). As to the kind of experiment: blockers of LEDGF/p75-dependent integrase strand transfer – biochemical, TR-FRET, high throughput, primary screen (AID 743269).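 Further: signal is the Cy5 over europium emission ratio at 671 and 618 nm; 0% = plate median of compound wells.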 The settings on record: TR-FRET IN-LEDGF/p75 DNA integration, Eu/Cy5; at 3.7 µM; stronger effect = higher value. In general terms: Time-resolved FRET reads energy transfer from a long-lived donor to a nearby acceptor.
For `Cc1ccccc1CN1CCCCC(NC(=O)c2cccc(C#N)c2)C1=O` (centres undefined), the inhibition (usually the relative decrease from the control value, in per cent) was -3.73% (inactive). Next, `CO/N=C(\C(=O)N[C@@H]1C(=O)N2C(C(=O)O)=C(COC(C)=O)CS[C@H]12)c1csc(N)n1` (stereo in doubt): 14.1% (active) and 6.2% (inactive) and 17.6% (active); `O=C(c1cccc(C(F)(F)F)c1)N1CC[C@H]2[C@H](CCCN2Cc2cc(F)cc(F)c2)C1`: 86.5% (active). Next, `COc1ccccc1-c1cc(C(=O)NCCCn2ccnc2)no1`: 16.7% (active); `COc1ccnc(C(=O)N2CCC(Oc3cccnc3)CC2)c1`: -0.27% (inactive). On to `O=C1Nc2ccccc2OC1CC(=O)N1CCCCCCC1` (centres undefined), for which the inhibition was 0.2% (inactive). As for `CCc1cc2cc(OC)ccc2nc1SCC(=O)Nc1cc(OC)c(OC)cc1C(=O)O`, the figure is 17.2% (active); as for `O=C(CN1C(=O)c2ccccc2S1(=O)=O)N1CCc2ccccc21`, -3.85% (inactive). Next, `CC(=O)O[C@@]1(C(C)=O)CCC2[C@H]3C=C(C)C4=CC(=O)CC[C@@]4(C)C3CC[C@]21C` (some centres undefined): -5.1% (inactive).

`COCCNC(=O)Nc1ccc2nc(-c3ccco3)c(-c3ccco3)nc2c1`: the inhibition was 90.1% (active). As for `N#CCC[C@H]1CC[C@]2(CCCN(Cc3ccc(Cl)cc3)C2)O1`, the figure is 0.5% (inactive); as for `CCOc1ccc(NC(=S)NC(=O)/C=C/c2ccc(OC)cc2)c([N+](=O)[O-])c1`, 5.44% (inactive). Next, `CN(CCc1ccccc1)C(=O)Cn1nc(-c2ccccc2)ccc1=O`: -1.71% (inactive); `CC1(C(=O)NS(=O)(=O)c2cccs2)CCN1C(=O)Cc1ccc(-c2ccccc2)cc1` (centres undefined): -0.36% (inactive); `Cc1ccc(S(=O)(=O)N2CCN(C)CC2)cc1C(=O)NC1CCCCC1`: 2.41% (inactive). As for `N#Cc1ccc(OC[C@@H](O)CN2CCC(C(O)(c3ccccc3)c3ccccc3)CC2)c(F)c1`, the figure is 1.07% (inactive); as for `c1coc(CCNc2ncnc3ccc(-c4ccc5c(c4)OCO5)cc23)c1`, 2.41% (inactive). Turning to `Cc1cc(C)cc(NC(=O)N2CCC(N(C)CCC(C)C)CC2)c1`, the inhibition was 3.5% (inactive). As for `COc1ccccc1C1CC(=O)n2c(nc(-c3ccccc3)c2-c2ccccc2)S1` (centres undefined), the figure is -1.14% (inactive); as for `CC(C)CNc1cccc2c1S(=O)(=O)N(Cc1cn(Cc3ccccc3C(F)(F)F)nn1)Cc1ccccc1O2`, -0.84% (inactive); as for `COc1cc(NC(=O)C2CCCN(S(=O)(=O)c3ccc(C(C)(C)C)cc3)C2)cc(OC)c1` (centres undefined), 2.62% (inactive).

For the molecule `COc1ccc(-n2c(SCC(=O)Nc3ccc4cn[nH]c4c3)nnc2-c2cccnc2)cc1`, the inhibition is -0.62% (inactive).

`CCOC(=O)[C@]12CCCC=C1N(CCCOC)C(=O)[C@@H]2CC(=O)N1CCOCC1`: the inhibition was 4.81% (inactive). Next, `CCCCOCCCNC(=O)C[C@H]1C[C@@]2(C(=O)OC)C(=C[C@H](COCc3ccccc3)O[C@@H]2C)N(Cc2cccc3ccccc23)C1=O`: -2.14% (inactive). For the molecule `C/C(=N\Nc1ccc(Cl)nn1)c1ccccc1O`, the inhibition was -4.19% (inactive).

As to `COC(=O)[C@]12C[C@H](CC(=O)N3CCOCC3)C(=O)N(Cc3ccc(Cl)cc3Cl)C1=C[C@H](COCc1ccccc1)O[C@@H]2C`, the inhibition is 0.62% (inactive). As for `Cc1cccc(C(=O)OC(C)CN2CCCC2)c1` (centres undefined), the figure is 1.96% (inactive).

Take `Cc1ccccc1CN1CCCCC(NC(=O)Nc2ccccc2F)C1=O` (centres undefined): the inhibition is -1.11% (inactive).

On to `c1cncc(CNc2ccnc(-c3ccc4c(c3)OCO4)n2)c1`, for which the inhibition was 2.55% (inactive). For `Clc1ccc(-n2c(COc3ccccc3)nnc2SCc2nc3ccccc3[nH]2)cc1`, the inhibition is -0.48% (inactive). Next, `Cc1ccc(NC(=O)c2cc(C)nn2-c2ccccc2)c(C)c1`: -1.51% (inactive); `CCCCNC(=O)C[C@H]1C(=O)N(Cc2ccc(OC)cc2)C2=CCCC[C@@]21C(=O)OCC`: -5.02% (inactive); `O=C(O)CCC(=O)Nc1ccc(N2CCOCC2)cc1`: 17.1% (active). With `CCOC(=O)N1CCN(C(=O)C[C@H]2C[C@@]3(C(=O)OC)C(=C[C@H](C(C)(C)C)O[C@@H]3C)N(Cc3ccc(Cl)cc3Cl)C2=O)CC1`, the inhibition was -2.55% (inactive). Next, `COC(=O)[C@]12C[C@H](CC(=O)N3CCN(C(=O)C4CC4)CC3)C(=O)N(CCC3=CCCCC3)C1=C[C@H](C(C)C)O[C@@H]2C1CC1`: -2.49% (inactive).

For the molecule `C[C@H](C(=O)N(C)c1ccccc1)[C@@H](O)c1ccc2ccccc2c1`, the inhibition is -3.07% (inactive).

As to `C=CCn1c(=S)[nH]c2scc(-c3ccco3)c2c1=O`, the inhibition is 42.3% (active).

On to `COc1cccc(N2CCN(CC(=O)N(C)Cc3ccc(F)cc3)CC2)c1`, for which the inhibition is -2.54% (inactive). With `COC(=O)[C@]12C[C@H](CC(=O)NCc3cccs3)C(=O)N(CCc3ccc(OC)c(OC)c3)C1=C[C@H](C(C)C)O[C@@H]2C1CC1`, the inhibition was 4.37% (inactive).

On to `CN(Cc1ccc(F)cc1)C(=O)CN1C(=O)c2ccccc2S1(=O)=O`, for which the inhibition is 18% (active). Next, `COCCn1nnnc1C(c1ccccc1Cl)N1CCN(c2ccccc2OC)CC1` (centres undefined): -2.12% (inactive).

Regarding `COc1ccc2c(c1)c(=Cc1ccc(N(C)C)cc1)c1cc(-c3ccccc3)[n+](C)n12`, the inhibition is 18.8% (active).

As for `COc1ccccc1C(=O)CSc1nnc(-c2ccccn2)n1-c1ccccc1`, the inhibition is -0.35% (inactive). As for `Oc1c(C=Nc2cccc3nsnc23)ccc2ccccc12`, the figure is 25.6% (active); as for `Cc1ccc(S(=O)(=O)/N=C2\C=C(NS(=O)(=O)c3ccc(C)cc3)C(=O)c3ccccc32)cc1`, 14.9% (active); as for `C=CCN1C(=O)[C@@H](CC(=O)NCC2CCCCC2)[C@]2(C(=O)OC)CCCCC=C12`, 0.59% (inactive). `Cc1ccc(-c2nn(-c3ccccc3)cc2/C=C2\SC(=S)N(CCCCCC(=O)O)C2=O)o1`: the inhibition was 13.6% (active). Consider `O=C1CC(c2ccc3c(c2)OCO3)N=C2N(CC3CC3)C/C(=C/c3ccccc3)N12` (centres undefined), for which the inhibition was -0.65% (inactive). Take `Cc1cc(=O)[nH]c(SCC(=O)Nc2ccc(Cl)cc2C)n1`: the inhibition is 0.96% (inactive). Next, `Cn1c(-c2ccc(F)cc2)cnc1SCC(=O)NNC(=O)Cc1ccccc1`: -1.96% (inactive); `O=C(NCc1cccs1)C1CCCN(S(=O)(=O)c2ccc([N+](=O)[O-])cc2)C1` (centres undefined): 4.07% (inactive); `C/C(=N\NC(=O)c1cccc(N2CCCC2=O)c1)c1ccc(N)cc1`: -2.92% (inactive). In the case of `COCCNC(=S)c1ccc(OC)cc1`, the inhibition was -1.56% (inactive). Next, `CCOC(=O)[C@]12CCCC3=C1N(CCC3)C(=O)[C@@H](CC(=O)NCc1cccs1)C2`: -1.84% (inactive); `Cc1ccc(C(=O)C2CCN(CC(=O)NCCC(C)C)CC2)cc1`: 0.16% (inactive); `O=S(=O)(c1cc(Cl)ccc1Cl)N1CCN(Cc2ccco2)CC1`: -3.53% (inactive). Next, `COCc1cc(C)nc2sc(C(=O)NC3CCCCC3)c(N)c12`: 0.63% (inactive); `COC(=O)C[C@H]1CC[C@H]2[C@H](COc3ccc(NC(=O)C4CC4)cc3C(=O)N2C)O1`: 2.4% (inactive); `O=C(CSc1nnc(-c2ccccn2)n1-c1ccccc1)Nc1ccc2cn[nH]c2c1`: 3.75% (inactive). Consider `CCOc1ccc(CN2CCN(Cc3ccc(C)o3)CC2CCO)cc1` (centres undefined), for which the inhibition was -3.16% (inactive). Next, `C#CCCN([C@H](C(=O)OC)C(C)C)S(=O)(=O)c1ccc(F)cc1Br`: -3.33% (inactive). Next, `COC(=O)C1CN(Cc2cn(Cc3ccc(F)cc3)nn2)CCS(=O)(=O)N1Cc1ccc(Cl)cc1` (centres undefined): 0.07% (inactive); `C=CCn1c(SCC(=O)CC(=O)OCC)nc2cc(C(=O)N3CCC(C(N)=O)CC3)ccc2c1=O`: -1.71% (inactive); `C=CC1=C(C(=O)O)N2C(=O)[C@@H](NC(=O)/C(=N/OCC(=O)O)c3csc(N)n3)[C@H]2SC1`: 63.4% (active).

As for `COCCn1nnnc1C(c1cc2ccc(OC)cc2[nH]c1=O)N1CCc2ccccc2C1` (centres undefined), the inhibition was 23.1% (active). For `O=C(Nc1nnc(-c2ccccc2)o1)c1cccc(S(=O)(=O)N2CCOCC2)c1`, the inhibition was 4.42% (inactive). As for `Cc1ccc(S(=O)(=O)N/N=C(\c2ccccc2)C2CC2)cc1`, the figure is 0.27% (inactive); as for `Cc1cc2c(c(=O)n1Cc1ccco1)C(c1ccccc1)C(C#N)=C(N)O2` (centres undefined), 42.2% (active). As for `COc1cccc(N(C)C(=O)[C@@H](C)[C@@H](O)c2ccc3ccccc3c2)c1`, the figure is 2.81% (inactive); as for `O=C(NCC1COc2ccccc2O1)c1ccc(NC(=O)c2cc(F)ccc2F)cc1` (centres undefined), -2.1% (inactive); as for `C=CCN(C(=O)[C@@H](CCCC)[C@@H](O)c1ccc(Cl)cc1)c1ccccc1`, 2.74% (inactive). As for `O=C1CC[C@@]23CCCN2C(=O)CCC[C@H]3[C@H]1Cc1ccccc1`, the figure is -0.34% (inactive); as for `CN(CC(=O)Nc1ccc(S(=O)(=O)N2CCCC2)cc1)Cc1ccc(Cl)c(Cl)c1`, 30.4% (active). As to `O=C(Nc1ccccc1C(=O)N1CCCCC1)c1ccco1`, the inhibition was 6.1% (inactive). Next, `Cc1ccccc1NC(=O)C1CCN(c2ncccn2)CC1`: -1.73% (inactive); `O=S(=O)(c1ccccc1)N1CCC(c2nc3ccccc3o2)CC1`: -3.8% (inactive).

On to `O=S1(=O)c2ccc(Br)cc2OC[C@H](Cc2ccccc2)N1Cc1cn(Cc2ccccc2)nn1`, for which the inhibition was -5.3% (inactive). As for `CCC(=O)OCCCN1C(=O)CCC12CCC(c1ccccc1)CC2` (centres undefined), the figure is 2.48% (inactive). As for `Cc1ccc(-n2c(SCC(=O)Nc3cccc4ccccc34)nnc2-c2ccco2)cc1`, the figure is 1.78% (inactive).
